Data from PubChem BioAssay (NCATS).
Inconclusive results are not listed. Entries that show only a call come without a potency. Activity calls are given as the source filed them. Calls come from the whole dose curve; as a rule, active = well fitted inhibition curve with a large enough effect in the signal ratio, with a control signal flat (not every such curve was filed as active); inconclusive = small, poorly fitted or top-dose-only effect, or effect the other way, or a change in a side signal; inactive = flat fitted curve, though single readings scatter; the % refers to the signal ratio.

assay: qHTS Assay for Identification of Small Molecule Antagonists for NFkB Signaling Pathway (AID 895); details: NFkB beta-lactamase reporter cells, FRET ratio 460/530, stimulated with 10 pM TNF alpha; series mostly up to 38.3 µM
Description: NIH Molecular Libraries Screening Centers Network [MLSCN]
NIH Chemical Genomics Center [NCGC]
The TNF alpha/NFkB signaling pathway was assayed in NFkB-bla cells (Invitrogen), a ME-180 cervical carcinoma line containing a stably integrated beta-lactamase reporter gene controlled by a NFkB response element. […] The assay was screened at the EC50 of TNF alpha activation to identify inhibitors of TNF alpha/NFkB signaling.
NCGC Assay Protocol Summary:
Cells were trypsinized, washed in assay medium (AM, OPTI MEM with 0.5% fetal bovine serum, 0.1 mM nonessential amino acids, 1 mM sodium pyruvate, 10mM HEPES pH 7.3, 100U/ml penicillin, and 100 ug/ml streptomycin) and plated at 1000 cells/5 uL/well into black clear-bottom 1536 well plates. After an overnight incubation at 37 C and 5% CO2, 23 nL of compound were delivered by a pin tool, 1 uL of TNF alpha (10 pM final concentration in AM) was added and plates were incubated at 37 C for 5 hrs. One uL of LiveBLAzerTM detector mix (Invitrogen) was added, the plates incubated at room temperature for 2 hrs, and fluorescence intensity at 460 and 530 nm emission was measured at 405 nm excitation by an Envision (Perkin Elmer).
Potency is the fitted concentration of half-maximal effect.

| Structure (SMILES) | Potency |
| --- | --- |
| O=C1CC[C@H](N2C(=O)c3ccccc3C2=O)C(=O)N1 | inactive |
| NS(=O)(=O)c1cc2c(cc1Cl)N[C@@H]([C@@H]1C[C@@H]3C=C[C@H]1C3)NS2(=O)=O | inactive |
| S=C(S)O[C@@H]1C[C@@H]2C[C@H]1[C@@H]1CCC[C@H]21 | inactive |
| CNC(=O)Oc1ccc2c(c1)[C@@]1(C)CCN(C)[C@@H]1N2C | inactive |
| Cc1cccc([C@@H]2CN(C)CCc3c2cc(O)c(O)c3Cl)c1 | inactive |
| CCCCCCCCCCCCC/C=C\[C@@H](O)[C@@H](N)CO | inactive |
| COCCOC(=O)C1=C(C)NC(C)=C(C(=O)OC(C)C)[C@@H]1c1cccc([N+](=O)[O-])c1 | 7.08 µM (active) |
| COc1cccc(OC)c1OCCNC[C@@H]1COc2ccccc2O1 | inactive |
| N[C@]1(C(=O)O)CCc2cc(C(=O)O)ccc21 | inactive |
| C[C@@](N)(C(=O)O)c1ccc(C(=O)O)cc1 | inactive |
| CC(C)(C)NC[C@H](O)COc1cccc2[nH]c(=O)[nH]c12 | inactive |
| NCCCCCCNS(=O)(=O)c1cccc2c(Cl)cccc12 | inactive |
| CC(C)NC[C@H](O)c1ccc(NS(C)(=O)=O)cc1 | inactive |
| Fc1cccc(/C=N\N=C/c2cccc(F)c2)c1 | inactive |
| CN1CCN2c3ccccc3Cc3ccccc3[C@@H]2C1 | inactive |
| N[C@H](CCC(=O)N[C@H](CSN=O)C(=O)NCC(=O)O)C(=O)O | inactive |
| C[C@@H]1CCN=C(N)S1 | inactive |
| C[C@@H]1C[C@@H]2[C@H]3CCC4=CC(=O)C=C[C@]4(C)[C@]3(F)[C@@H](O)C[C@@]2(C)[C@@]1(O)C(=O)CO | 0.01 µM (active) |
